Screens (PubChem)
Sampled rows, rich in hits. Any-hit rate of the full collection: about 7.3%.
AmpC no deterg: qHTS Inhibitors of AmpC Beta-Lactamase (assay without detergent) | AmpC nitrocefin hydrolysis, absorbance 480 nm, 0.0001% Triton | P00811 | hit rate 0.52% among 330,000 | Potency, µM (highest dose often 57.1 µM), inactives show at the top dose activity change, negative = inhibition, hits mostly inhibitors;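 also: potency is read from the fitted curve at half-maximal effect; plate controls were no compound for no effect and no enzyme for full effect; nearly all actives have a fitted effect of over 20% in size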
Target sequence (P00811 whole entry, looked up): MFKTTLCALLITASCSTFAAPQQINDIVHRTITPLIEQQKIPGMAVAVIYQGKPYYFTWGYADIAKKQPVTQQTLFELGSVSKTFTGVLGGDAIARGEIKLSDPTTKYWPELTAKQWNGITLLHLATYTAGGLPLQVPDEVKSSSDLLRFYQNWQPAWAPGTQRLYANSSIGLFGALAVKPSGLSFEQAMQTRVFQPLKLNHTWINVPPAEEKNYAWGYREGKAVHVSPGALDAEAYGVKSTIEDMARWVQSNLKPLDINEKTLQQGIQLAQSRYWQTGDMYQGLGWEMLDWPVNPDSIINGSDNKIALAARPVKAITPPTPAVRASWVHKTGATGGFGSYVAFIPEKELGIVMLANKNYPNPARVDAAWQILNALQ
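AmpC (5.3 nM in the dispensed reagent) in 20 mM phosphate pH 7.0 with 0.01% (detergent screen) or 0.0001% Triton X-100 was preincubated with compounds for 15 min at room temperature. Nitrocefin was then added from an 800 uM solution, and hydrolysis was followed at 480 nm.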
FMDV inh: High Throughput Screening for Foot and Mouth Disease Virus Antivirals; FMDV antiviral cell-based qHTS; Potency, µM (titrated, usually from 57.9 µM), without a hit: at the top dose activity change, negative = inhibition, hits mostly inhibitors; hit rate 1.2% among 410,000; AID 1159524, 2015; calls by dose curve; tested in HEK293T cells; also: read-out not given here; potency is read from the fitted curve at half-maximal effect; nearly all actives have a fitted effect of over 45% in size
HCV inh: qHTS Assay for Inhibitors of Hepatitis C Virus (HCV). Huh7.5.1 HCVcc-Cre infection, luciferase reporter, 44 h. Potency, µM (series often up to 41.8 µM), for the others: at the top dose activity change, negative = inhibition, actives largely listed as inhibitors. hit rate 3.4% among 340,000. AID 651820, 2012; also: potency is read from the fitted curve at half-maximal effect
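Compounds are dispensed onto cells plated 4 h earlier at 1,000 per well, with HCVcc-Cre virus (about 0.5 moi) added next. Following 44 h of culture, luminescent signal is measured for 15 sec after 15 min with substrate at room temperature.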
AmpC inh detg: qHTS Inhibitors of AmpC Beta-Lactamase (assay with detergent) | Potency, µM (series often up to 114 µM), without a hit: at the top dose activity change, negative = inhibition, most hits filed as inhibitors | AmpC hydrolysis of nitrocefin, absorbance 480 nm, 0.01% Triton | AID 485294, 2010 | hit rate 0.041% among 370,000;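 also: potency is read from the fitted curve at half-maximal effect; 0% = no-compound wells and -100% = no-enzyme wells; nearly all actives have a fitted effect of over 25% in size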
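AmpC (5.3 nM in the dispensed reagent) in 20 mM phosphate pH 7.0 with 0.01% (detergent screen) or 0.0001% Triton X-100 was preincubated with compounds for 15 min at room temperature. Nitrocefin was then added from an 800 uM solution, and hydrolysis was followed at 480 nm.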
HCMV inh: qHTS Assay for inhibitors of the human cytomegalovirus (HCMV); HFF cells, HCMV-luciferase reporter, 72 h; hits give low values; activity change, negative = inhibition, % at 57.5 µM; hit rate 4.5% among 410,000; in the data active = activity change below about -60%; inconclusive = no clear call, values can overlap the other calls; inactive = above about -39%
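Compounds were evaluated in HFFs infected with an HCMV luciferase reporter virus (MOI 1 PFU/cell). Luciferase in lysates collected 72 h post infection served as the replication measure.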
* = called active by the depositor; ! = not active in a repeat; [ ] = remark or other dose. Unless noted, calls follow the shape of the dose curve; as a rule, active = well fitted curve in the direction sought with a large enough effect; inconclusive = small, poorly fitted or top-dose-only effect, or another doubt; inactive = no such curve, though single readings can be large; an effect the other way counts as inactive or inconclusive. Unless noted, % is scaled to controls: 0 for no effect and ±100 for the full control effect.

How did Cc1ccc(CNC(=O)CN2NS(=O)(=O)c3ccccc3C2=O)cc1 do in these assays?
FMDV inh: 5.8%; HCMV inh: -12.9

Results for Cc1ccccc1S(=O)(=O)N1[C@@H](c2ccccc2)C(C(=O)O)=CC[C@H]1c1ccc(Cl)cc1 ?
AmpC no deterg: -5.4%; FMDV inh: 3.1%; HCV inh: 3.6%; AmpC inh detg: 0.2%; HCMV inh: -99.0*

Results for CC1CC2CCCC(O)=C2C(=O)O1 (centres undefined) ?
FMDV inh: -27.3%; HCV inh: 11.3%; HCMV inh: -60.6*

What do the screens show for `COc1ccc(Cl)cc1NC(=O)CSc1nc2ccccc2nc1N1CCCCC1`?
FMDV inh: -17.5%; AmpC inh detg: -10.0%; HCMV inh: 28.7

What do the screens show for `O=C(CSc1nc(-c2ccco2)cc(C(F)(F)F)n1)NC1CCCC1`?
AmpC no deterg: -14.1%; FMDV inh: -27.9%; HCV inh: inconclusive; AmpC inh detg: inconclusive; HCMV inh: -68.1*

Results for O=C(Nc1ccc(Cl)cc1Cl)c1cccc(N2C(=O)C=CC2=O)c1 ?
AmpC no deterg: -31.6%; FMDV inh: -29.4%; HCV inh: -8.2%; AmpC inh detg: inconclusive; HCMV inh: -72.7*

What do the screens show for `CN(C)C(=O)/C=C\c1cn(-c2ccccc2)nc1-c1ccc2c(c1)OCCO2`?
AmpC no deterg: 200.5%; FMDV inh: -5.5%; HCV inh: -28.5%; AmpC inh detg: 2.8%; HCMV inh: -84.9*

What do the screens show for `COc1ccc2[nH]c3c(c2c1)CCN1C(=O)N([C@@H](C)C(=O)NCc2ccccc2)C(=O)[C@]31C`?
AmpC no deterg: 26.5%; FMDV inh: -1.3%; HCV inh: -23.6%; AmpC inh detg: inconclusive; HCMV inh: 13.8

How did COc1ccc(/C=C2/SC(=S)N(CCCC(=O)Nc3ccccc3C(=O)O)C2=O)cc1 do in these assays?
AmpC no deterg: -29.2%; FMDV inh: 8.91µM*; HCV inh: 27.6%; AmpC inh detg: 3.8%; HCMV inh: -34.0

Results for Nc1c2c(nc3c1CCCC3)CCCC2 (tested in a mixture with another compound) ?
AmpC no deterg: -6.1%; FMDV inh: -6.3%; HCV inh: 11.4%; AmpC inh detg: 2.7%; HCMV inh: -8.0

Results for CCCCOP(=O)(OCCCC)C(O)c1ccc(F)cc1 (centres undefined) ?
AmpC no deterg: 127.3%; FMDV inh: 78.6%; HCV inh: 3.0%; AmpC inh detg: -1.3%; HCMV inh: 12.7

How did Cc1ccc(C(=O)N(Cc2cc3cccc(C)c3nc2N2CCC(O)CC2)C2CC2)cc1 do in these assays?
FMDV inh: -12.9%

How did CNS(=O)(=O)c1cccc(C(=O)OCC(=O)NCCCc2ccccc2)c1 do in these assays?
AmpC no deterg: -10.3%; FMDV inh: 0.0%; HCV inh: 7.4%; AmpC inh detg: -3.1%; HCMV inh: 43.8

How did C=CCS/C(N)=N\N=C\c1c(O)ccc2ccccc12 do in these assays?
AmpC no deterg: 70.8%; FMDV inh: 44.4%; HCV inh: 22.4µM*; AmpC inh detg: 2.2%; HCMV inh: 53.1

Results for Cc1ccc(/C=C2\SC(=S)N(CCCC(=O)Nc3ccccc3C(=O)O)C2=O)cc1 ?
AmpC no deterg: 110.4%; FMDV inh: inconclusive; HCV inh: 0.6%; AmpC inh detg: 6.8%; HCMV inh: inconclusive

Results for Clc1ccccc1OCCn1cnc2ccccc21 ?
AmpC no deterg: 18.9%; FMDV inh: 39.2%; AmpC inh detg: 1.1%; HCMV inh: -36.2

Results for Cc1ccc(NS(=O)(=O)c2cccc(C(=O)NCC3CCCO3)c2)cc1 (centres undefined) ?
AmpC no deterg: -25.1%; FMDV inh: 12.2%; HCV inh: inconclusive; AmpC inh detg: -20.8%; HCMV inh: -5.7

Results for CCCCCCCCC(=O)N/N=C(\C)c1ccc(O)cc1O ?
AmpC no deterg: -42.5%; FMDV inh: 0.0%; HCV inh: inconclusive; AmpC inh detg: 2.1%; HCMV inh: -39.8

What do the screens show for `O=C(c1ccc(Br)cc1)c1cc(-c2ccccn2)c(N2CCOCC2)s1`?
AmpC no deterg: -28.1%; FMDV inh: inconclusive; HCV inh: inconclusive; AmpC inh detg: -3.6%; HCMV inh: 54.6

Results for COc1cc(/C=N/NC(=O)CSc2n[nH]c(=O)[nH]c2=O)cc(OC)c1O ?
AmpC no deterg: -11.5%; FMDV inh: 9.5%; HCV inh: 10.0%; AmpC inh detg: 3.7%; HCMV inh: 4.3

Results for CN(C)CCN(Cc1ccco1)C(=O)c1cc2c(Cl)nc3ccccc3c2s1 ?
AmpC no deterg: -6.8%; FMDV inh: -28.3%; HCV inh: 10µM*; AmpC inh detg: 6.7%; HCMV inh: inconclusive

Results for COc1ccc(-n2c(O)c(C(C)=NCCCn3ccnc3)c(=O)[nH]c2=O)cc1 ?
AmpC no deterg: -36.4%; FMDV inh: 0.0%; HCV inh: -2.3%; AmpC inh detg: inconclusive; HCMV inh: -65.8*

What do the screens show for `COC(=O)c1cc(CNC(=O)c2cccc(C)c2)cc(NC(=O)c2ccncc2)c1`?
FMDV inh: -5.8%

Results for CCN1CCN(Cc2ccc(NC(=O)c3cc(NC(=O)c4cncc(-c5ccc(C#N)cc5)c4)cc(OC)c3)cc2C(F)(F)F)CC1 ?
AmpC no deterg: 107.3%; FMDV inh: -22.3%; HCV inh: -13.2%[8.37 µM]; AmpC inh detg: -5.5%; HCMV inh: -99.4*

What do the screens show for `CCn1c(=O)cc(OCC(=O)NCCC(C)C)c2ccccc21`?
AmpC no deterg: -3.6%; FMDV inh: -20.3%; HCV inh: -6.8%; AmpC inh detg: -12.9%; HCMV inh: 39.0

Results for COc1ccc(Cl)cc1NC(=O)CN(c1cccc(C)c1C)S(=O)(=O)c1ccccc1 ?
FMDV inh: -15.6%; AmpC inh detg: -6.9%; HCMV inh: -62.4*

How did CCC(CC)C(=O)Nc1cccc(C(=O)Nc2ccc(S(=O)(=O)Nc3ccc(C)cc3)cc2)c1 do in these assays?
AmpC no deterg: -30.5%; FMDV inh: inconclusive; HCV inh: 15.8µM*; AmpC inh detg: -2.8%; HCMV inh: -97.4*

How did COc1ccc([C@@H]2[C@@H](C(=O)N3CCOCC3)CC(=O)N2C(=O)C2CC2)cc1 do in these assays?
HCMV inh: 11.4

How did Cn1c(=O)c2c(nc(N/N=C/c3ccc(OC(=O)c4ccco4)cc3)n2Cc2ccccc2)n(C)c1=O do in these assays?
AmpC no deterg: -15.2%; FMDV inh: 12.6µM*; HCV inh: inconclusive; AmpC inh detg: -9.1%; HCMV inh: 71.6

What do the screens show for `O=C(CCN1C(=O)/C(=C/c2ccccc2Cl)SC1=S)N1CCCC1`?
AmpC no deterg: 5.4%; FMDV inh: inconclusive; HCV inh: inconclusive; AmpC inh detg: -21.2%; HCMV inh: -20.5

What do the screens show for `CC(C)COP(=O)(OCC(C)C)C(O)c1ccc(F)cc1` (centres undefined)?
AmpC no deterg: 41.3%; FMDV inh: 48.7%; HCV inh: 14.7%; AmpC inh detg: -8.9%; HCMV inh: -99.7*
